Consider 14 compounds from PubChem BioAssay (Tox21).

SMILES strings stand for the structures. Values joined by “and” are separate entries in the source; they are usually repeats but may differ in a detail not shown here. Equal values may be shown once. Inconclusive results are not listed. More than one record can exist for a structure, and the calls need not agree. Active and inactive are the calls of the source. Calls follow the shape of the dose curve; as a rule, active = well fitted curve in the direction sought with a large enough effect in the repeat runs; inconclusive = weak or mixed curves; inactive = no such curve, though single readings can be large; an effect the other way counts as inactive or inconclusive.

Assay [1] is described as follows: qHTS RealTime-Glo MT Cell Viability Assay in HEK293 cells - 16 hour (AID 1224872). Also: top concentration of the series differs between compounds; nearly all actives have a fitted effect of over 50% in size. The procedure, abridged: (§1)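 HEK293 cells seeded with NanoLuc/prosubstrate reagent, rested 5 h at 37 C, then dosed and kept at 37 C up to 40 h. Nonlytic real-time luminescence from viable cells read at 0, 8, 16, 24, 32 and 40 h.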
(In qHTS, concentration-response curves come from the screen itself.)

The nature of assay [2]: qHTS RealTime-Glo MT Cell Viability Assay in HepG2 cells - 8 hour (AID 1224873). Also: nearly all actives have a fitted effect of over 55% in size. The procedure, abridged:
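Real-time viability: cells seeded at 600 per well together with NanoLuc and cell-permeant prosubstrate, compounds added after 5 h incubation. Luminescence tracked at 0, 8, 16, 24, 32 and 40 h of exposure.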

Assay [3] is described as follows: qHTS RealTime-Glo MT Cell Viability Assay in HEK293 cells - 40 hour (AID 1224874). Also: nearly all actives have a fitted effect of over 50% in size. The following applies: RealTime-Glo luminescence; max response: stronger effect = lower value. The procedure, abridged: (§2)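 qHTS format; HEK293 cells with NanoLuc/prosubstrate reagent, 37 C/5% CO2 for 5 h pre-dosing; compounds 23 nL in DMSO; luminescence at each time point reflects viable cells.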

Assay [4] in a line: A CellTox Green Cytotoxicity Assay to monitor cytotoxicity in HepG2 cells - 16 hour (AID 1224876). Also: nearly all actives have a fitted effect of over 45% in size. Also: potency is read from the fitted curve at half-maximal effect. The procedure, abridged: (§3)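 Continuous culture of HepG2 cells with a membrane-impermeant DNA dye; rising fluorescence marks dead cells. Compound exposure lasted up to 40 h at 37 C, with reads every 8 h from 0 h.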
The nature of assay [5]: qHTS RealTime-Glo MT Cell Viability Assay in HepG2 cells - 32 hour (AID 1224877). Also: nearly all actives have a fitted effect of over 55% in size. The procedure, abridged: (§4)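 HepG2 cells (600/well) were dispensed with RealTime-Glo reagents, incubated 5 h at 37 °C, then treated with compounds in DMSO for up to 40 h. Nonlytic NanoLuc luminescence reflecting viable cells was read at each stated time point.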
The nature of assay [6]: A CellTox Green Cytotoxicity Assay to monitor cytotoxicity in HEK293 cells - 32 hour (AID 1224881). Also: nearly all actives have a fitted effect of over 40% in size. Also: potency is read from the fitted curve at half-maximal effect. In short, it runs like this: (§5)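 Each value comes from one timepoint of a single continuous run in which HEK293 cells with CellTox Green were exposed to compound for up to 40 h at 37 C, dye fluorescence rising with cell death.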
Assay [7] in a line: A CellTox Green Cytotoxicity Assay to monitor cytotoxicity in HepG2 cells - 0 hour (AID 1224882). Also: nearly all actives have a fitted effect of over 35% in size. Also: potency is read from the fitted curve at half-maximal effect. In short, it runs like this:
as §3

The nature of assay [8]: A CellTox Green Cytotoxicity Assay to monitor cytotoxicity in HepG2 cells - 32 hour (AID 1224883). Also: nearly all actives have a fitted effect of over 50% in size. Also: potency is read from the fitted curve at half-maximal effect. In short, it runs like this: as §3
Assay [9] is described as follows: qHTS RealTime-Glo MT Cell Viability Assay in HepG2 cells - 16 hour (AID 1224885). Also: nearly all actives have a fitted effect of over 50% in size. The procedure, abridged: as §4
Assay [10] in a line: qHTS RealTime-Glo MT Cell Viability Assay in HEK293 cells - 24 hour (AID 1224886). In short, it runs like this:
as §1

Assay [11] can be described thus: qHTS RealTime-Glo MT Cell Viability Assay in HEK293 cells - 8 hour (AID 1224887). The procedure, abridged: as §2
A short description of assay [12]: qHTS RealTime-Glo MT Cell Viability Assay in HepG2 cells - 0 hour (AID 1224889). Also: nearly all actives have a fitted effect of over 50% in size. The procedure, abridged: as §4
Assay [13] can be described thus: A CellTox Green Cytotoxicity Assay to monitor cytotoxicity in HepG2 cells - 8 hour (AID 1224890). Also: nearly all actives have a fitted effect of over 45% in size. Also: potency is read from the fitted curve at half-maximal effect. The procedure, abridged: as §3
Assay [14] in a line: qHTS assay to identify small molecule antagonists of the estrogen receptor alpha (ER-alpha) signaling pathway using the BG1 cell line in the presence of 0.1 nM 17-beta-estradiol - cell viability counter screen (AID 1259241). Also: nearly all actives have a fitted effect of over 40% in size. The procedure, abridged:
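Measures cytotoxicity alongside the ER-alpha antagonist readout: VM7Luc4E2 cells, charcoal-stripped serum, 0.1 nM 17beta-estradiol final, 22 hr compound incubation at 37C, CellTiter-Fluor fluorescence.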

A short description of assay [15]: A CellTox Green Cytotoxicity Assay to monitor cytotoxicity in HepG2 cells - 40 hour (AID 1224879). Also: nearly all actives have a fitted effect of over 40% in size. The procedure, abridged:
as §3

The nature of assay [16]: A CellTox Green Cytotoxicity Assay to monitor cytotoxicity in HEK293 cells - 8 hour (AID 1224884). Also: nearly all actives have a fitted effect of over 35% in size. In short, it runs like this: as §5
Assay [17] is described as follows: A CellTox Green Cytotoxicity Assay to monitor cytotoxicity in HEK293 cells - 16 hour (AID 1224888). Also: nearly all actives have a fitted effect of over 35% in size. The procedure, abridged: as §5
The nature of assay [18]: A CellTox Green Cytotoxicity Assay to monitor cytotoxicity in HepG2 cells - 24 hour (AID 1224878). Also: nearly all actives have a fitted effect of over 45% in size. The procedure, abridged: as §3
Assay [19] can be described thus: qHTS RealTime-Glo MT Cell Viability Assay in HEK293 cells - 0 hour (AID 1224880). Also: top concentration of the series differs between compounds; nearly all actives have a fitted effect of over 45% in size. In short, it runs like this:
as §2
% is scaled to controls: 0 for no effect and ±100 for the full control effect.

On to `CC(C)c1cccc(C(C)C)c1O`, for which the compound was called inactive in assay [1], in [2], in assay [5], in assay [9], in assay [10] and in assay [11]. Besides, the outcome in [12] and in assay [14] was inactive. Also, in [3], the max response is -0.191% (inactive) and -2.39% (inactive) and 0.656% (inactive). The Potency in [4] was 43.6 µM (active) and inactive; in assay [6] it was 24.5 µM (active) and 43.6 µM (active) and inactive; in [7], “inactive and 43.6 µM (active)”; in [8] it was 43.6 µM (active) and inactive; in assay [13], 43.6 µM (active) and inactive.

As for `C[C@H]1C(=O)O[C@@H]2CCN3CC=C(COC(=O)[C@](C)(O)[C@]1(C)O)[C@H]23`, the compound was classed as inactive in assay [1], in assay [2], in [5], in assay [9], in assay [10] and in assay [11]. Moreover, the call in [12] and in [14] was inactive. In [3], the max response was -22.4% (inactive) and -7.52% (inactive) and -7.78% (inactive). In addition, the Potency result in [15], in [6], in assay [7], in assay [8], in assay [16] and in assay [17] was “inactive” in each case. In addition, the Potency entry in [13] was “inactive”.

On to `CCOP(=S)(OCC)Oc1cc(C)nc(C(C)C)n1`, for which the compound was classed as inactive in assay [1], in assay [2], in assay [5], in assay [9], in assay [10] and in [11]. Besides, the compound was called inactive in assay [12] and in [14]. In assay [3], the max response is 2.72% (inactive) and 7.6% (inactive) and 1.58% (inactive). In addition, the Potency entry in [4], in assay [18], in assay [6], in [7], in [8] and in assay [13] was “inactive” throughout.

For `CNc1cnn(-c2cccc(C(F)(F)F)c2)c(=O)c1Cl`, the compound was classed as inactive in assay [1], in assay [2], in [5], in assay [19], in assay [9] and in [10]. For the same compound, the outcome in [11], in [12] and in assay [14] was inactive. Moreover, the max response in assay [3] was -24.9% (inactive) and -29.1% (inactive). The Potency entry in assay [15], in [6], in assay [7], in assay [8] and in assay [13] was “inactive” throughout.

Regarding `O=S(=O)(O)OOS(=O)(=O)O`, the compound was called inactive in [1], in assay [2], in [5], in assay [9], in assay [10] and in assay [11]. For the same compound, the result in assay [12] and in [14] was inactive. Besides, in assay [3], the max response was 2.97% (inactive) [middle of 4 runs]. The Potency entry in assay [18], in assay [6], in [7], in assay [8] and in assay [13] was “inactive” throughout.

With `FC(F)(F)c1ccc(Cl)cc1`, the result in assay [1], in assay [2], in [5], in [9], in [10] and in assay [11] was inactive. Besides, the call in assay [12] and in [14] was inactive. The max response in [3] was 3.01% (inactive) and 8.11% (inactive). For the same compound, the Potency result in [4], in [15], in assay [6], in assay [7], in [8] and in assay [13] was “inactive” in each case.

`CC12CC1(C)C(=O)N(c1cc(Cl)cc(Cl)c1)C2=O` (stereo not drawn): the compound was classed as inactive in assay [1], in assay [2], in assay [5], in assay [19], in assay [9] and in assay [10]. For the same compound, the result in assay [11], in assay [12] and in assay [14] was inactive. Also, the max response in [3] was 1.77% (inactive) and 7.9% (inactive). Besides, the Potency result in assay [18], in assay [15], in assay [6], in assay [7], in assay [8] and in assay [17] was “inactive” in each case. Further, the Potency entry in [13] was “inactive”.

Take `OCCCCO`: the result in [1], in [2], in [5], in [9], in [10] and in [11] was inactive. Moreover, the compound was called inactive in assay [12] and in [14]. Besides, the max response in assay [3] was 2.32% (inactive) and 1.82% (inactive). Further, the Potency entry in [4], in assay [6], in assay [7], in assay [8], in [16] and in assay [17] was “inactive” each time. The Potency entry in [13] was “inactive”.

`Cc1ccc(N=C=O)cc1N=C=O`: the compound was called inactive in assay [1], in [2], in [5], in assay [9], in [10] and in assay [11]. The call in assay [12] and in assay [14] was inactive. In addition, the max response in assay [3] is 7.57% (inactive) and -22.1% (inactive). The Potency result in [6], in [7], in [8], in assay [17] and in assay [13] was “inactive” throughout.

`CCNc1nc(Cl)nc(NC(C)C)n1`: the compound was called inactive in assay [1], in [2], in assay [5], in [19], in assay [9] and in [10]. Besides, the compound was called inactive in [11], in [12] and in [14]. In addition, in [3], the max response is 2.47% (inactive) and -5.57% (inactive). For the same compound, the Potency result in assay [6], in assay [7], in assay [8], in assay [16] and in assay [13] was “inactive” in each case.

Turning to `O=C(O)COc1ccccc1`, the outcome in assay [1], in [2], in [5], in [19], in assay [9] and in assay [10] was inactive. Moreover, the result in assay [11], in [12] and in assay [14] was inactive. The max response in assay [3] is -2.67% (inactive) and 2.52% (inactive) and 5.65% (inactive). Besides, the Potency result in assay [18], in [6], in assay [7], in assay [8] and in [13] was “inactive” each time.

For `Cl[C@H]1OCCO[C@@H]1Cl`, the call in assay [1], in assay [2], in assay [5], in assay [9], in assay [10] and in assay [11] was inactive. The outcome in assay [12] and in assay [14] was inactive. Moreover, in assay [3], the max response is 9.41% (inactive) and 3.91% (inactive). Besides, the Potency entry in assay [18], in assay [6], in [7], in assay [8], in assay [16] and in assay [17] was “inactive” each time. In addition, the Potency entry in assay [13] is “inactive”.

Regarding `CNC(=O)Oc1cccc2ccccc12`, the result in [1], in assay [2], in assay [5], in assay [9], in assay [10] and in assay [11] was inactive. For the same compound, the compound was called inactive in assay [12] and in [14]. In addition, the max response in assay [3] was -29.1% (inactive) and -20.7% (inactive) and -13.7% (inactive). Further, the Potency entry in assay [6], in assay [7], in [8], in assay [17] and in assay [13] was “inactive” each time.

`O=C/C=C/c1ccccc1`: the result in assay [1], in assay [2], in assay [5], in [19], in assay [9] and in [10] was inactive. Moreover, the compound was called inactive in assay [11], in assay [12] and in assay [14]. Also, the max response in assay [3] is -0.971% (inactive) and 11.8% (inactive) and 2.22% (inactive). Also, the Potency result in assay [18], in assay [6], in assay [7], in assay [8], in [16] and in [17] was “inactive” in each case. In assay [13], the Potency entry is “inactive”.
